SMILES strings stand for the structures.

Format in all cases: functional
In assay [1] the test system is Plasmodium falciparum. Put plainly: GSK_TCMDC: Inhibition of Plasmodium falciparum 3D7 in whole red blood cells, using parasite LDH activity as an index of growth. Test compounds present at 2uM.
Assay [2] has as its system Plasmodium falciparum. Kind of assay: GSK_TCMDC: Inhibition of Plasmodium falciparum Dd2 in whole red blood cells, using parasite LDH activity as an index of growth. Test compounds present at 2uM.
In assay [3] the test system is HepG2. Kind of assay: GSK_TCMDC: Percent inhibition of human HepG2 cell line. Test compounds present at 10uM.

As to `O=C(N[C@@H](CC1CCCCC1)C(=O)NCCN1CCCC1)c1ccc(O)c(-c2ccc(Cl)c(Cl)c2)c1`, the values for the Inhibition in assay [1], in assay [2] and in assay [3] were 99%, 99% and 16%, respectively.
Regarding `COc1ccc(O)cc1Cc1cnc2nc(N)nc(N)c2c1C`, the values for the Inhibition in assay [1], in assay [2] and in assay [3] were 92%, 97% and 67%, respectively.
In the case of `O=C(/C=C/c1ccc(Cl)c(Cl)c1)NCCCCCCN1CCN(C(=O)Nc2cc(Cl)nc(Cl)c2)CC1`, the Inhibition (as a rule, the percentage by which the read-out fell short of the control) amounted to 100% in assay [1], 0% in assay [2] and 15% in assay [3].
`CCCCC(=O)Nc1cc(=O)[nH]c2nc(-c3ccc(Cl)cc3)nn12`: the Inhibition in assay [1] turned out to be 89%; in assay [2], 77%; in assay [3], 1%.
In the case of `CN(Cc1ccccc1)C(=O)CCNS(=O)(=O)c1cc(Br)cnc1N`, the values for the Inhibition in assay [1], in assay [2] and in assay [3] were 91%, 61% and 0%, respectively.
Turning to `CNS(=O)(=O)CCNCc1ccc(-c2ccc3ncnc(Nc4ccc(OCc5ccccc5)cc4)c3c2)o1`, the Inhibition was determined as 100% in assay [1], 26% in assay [2] and 19% in assay [3].
Turning to `COc1cc(Nc2nccc(N3CCC(NC(=O)C(C)c4ccc(Cl)cc4)C3)n2)cc(OC)c1OC` (configuration not stated), the figures for the Inhibition in assay [1], in assay [2] and in assay [3] were 97%, 90% and 2%, respectively.
As to `CC(C)(Oc1ccc(Cl)cc1)C(=O)NCCC1CCN(CCCCCNC(=O)/C=C/c2ccc(Cl)c(Cl)c2)CC1`, the Inhibition in assay [1] is given as 87%; in assay [2] it was 37%; in assay [3], 73%.
With `NCc1ccc(CNCc2cccc(-c3ccc(-c4nc5ccccc5[nH]4)cc3)c2)cc1.O=C(O)C(F)(F)F`, the Inhibition in assay [1] was 100%; in assay [2], 58%; in assay [3] it was 10%.
Taken in the same sequence, the figures for `CC(C)c1ccc(CN2CCC(CNC(=O)c3cc(-c4ccccc4F)cs3)C2)cc1.O=C(O)C(F)(F)F` (configuration not stated) were 100%, 29% and 32%.
Turning to `O=C(C=Cc1cccs1)Nc1ccc(-c2nc3ccccc3[nH]2)cc1`, the Inhibition in assay [1] stood at 83%; in assay [2] it was 3%; in assay [3], 0%.
Taken in the same sequence, the figures for `C[C@H](CNc1ccnc(Nc2ccc3[nH]c(=O)[nH]c3c2)n1)c1ccccc1.O=CO` were 100%, 0% and 61%.
For the molecule `CC(=O)c1ccc(NC(=O)Nc2ccc(N(C)c3ccnc(Nc4cccc(CS(C)(=O)=O)c4)n3)cc2)cc1`, the Inhibition is on record as 100% in assay [1], 98% in assay [2] and 86% in assay [3].
With `OCc1ccc2nc3c(cc2c1)-c1cccc2cccc-3c12`, the Inhibition in assay [1] stood at 96%; in assay [2], 0%; in assay [3] it was 16%.
`CCN(CC)CCN(Cc1ccc(-c2ccc(C(F)(F)F)cc2)cc1)C(=O)c1c[nH]c2ccc(Br)cc12`: the Inhibition in assay [1] is reported as 90%; in assay [2], 74%; in assay [3] it was 80%.
For `N#Cc1cccc(NC(=O)NC2CCN(CCCCCNC(=O)C3CC3c3ccc(Cl)c(Cl)c3)CC2)c1` (configuration not stated), the Inhibition in assay [1] is 100%; in assay [2] it was 0%; in assay [3], 36%.
The matching figures for `Cc1ccc(NC(=O)c2cccc(CN3CCCN(Cc4cccc(O)c4)CC3)c2)cc1F.O=C(O)C(F)(F)F`: 99%, 45% and 20%.
With `Cc1ccccc1C1CCN(C2CCC(NC(=O)c3cncc(-c4ccccc4)c3)CC2)CC1` (configuration not stated), the values for the Inhibition in assay [1], in assay [2] and in assay [3] were 100%, 92% and 27%, respectively.
Taken in the same sequence, the figures for `CC1(C)NC(N)=NC(=N)N1OCOc1cc(Cl)c(Cl)cc1Cl.Cl` were 96%, 98% and 66%.
The matching figures for `CC(C)NCc1ccc(-c2ccc(NC(=O)c3cccc(C#N)c3)cc2)cc1.O=C(O)C(F)(F)F`: 99%, 77% and 40%.
Taken in the same sequence, the figures for `CCOC(=O)c1ccc(OCCCCCCOc2ccc(Br)cc2)cc1` were 98%, 0% and 12%.
As to `CCOc1ccc(C(=O)Nc2cc3c(c(C(F)(F)F)c2)CCNC3)cc1Cl.Cl`, the Inhibition in assay [1] was found to be 91%; in assay [2], 1%; in assay [3], 4%.
Regarding `CCN(CC)c1nc(-c2ccccc2)cc(-c2ccccc2)c1C#N`, the Inhibition in assay [1] amounted to 100%; in assay [2], 66%; in assay [3], 0%.
The matching figures for `CCCOc1ccccc1C(=O)Nc1nonc1-c1ccc(OCC)c(OCC)c1`: 99%, 89% and 46%.
Regarding `CN1CCC(N2CCN(Cc3cccc(-c4cccc(-c5nc6ccccc6[nH]5)c4)c3)CC2)CC1.O=C(O)C(F)(F)F`, the Inhibition in assay [1] turned out to be 100%; in assay [2], 100%; in assay [3] it was 19%.
With `Cc1cc(C(=O)Nc2ccc(-c3nc4ccccc4[nH]3)cc2)ccc1[N+](=O)[O-]`, the Inhibition was 100% in assay [1], 47% in assay [2] and 55% in assay [3].
Regarding `CCc1cn2c3c(cc(C(=O)N[C@@H](Cc4cc(F)cc(F)c4)[C@H](O)CNC4CC4)cc13)N(C)S(=O)(=O)CC2.O=CO`, the Inhibition in assay [1] is 100%; in assay [2], 99%; in assay [3], 3%.
Regarding `O=C(O)c1cc(C(F)(F)F)co1`, the Inhibition in assay [1] is recorded as 96%; in assay [2], 19%; in assay [3] it was 0%.
Consider `Cc1ccc(C(=O)Nc2cccc(-c3ccc(N4CCN(C)CC4)nn3)c2)cc1[N+](=O)[O-]`, for which the Inhibition in assay [1] is on record as 99%; in assay [2], 40%; in assay [3], 32%.
